From PubChem BioAssay AID1159580 (chemical genetic matrix, 2015)
Where “and” joins values, the source holds several entries; their conditions need not be identical. Equal entries are not always repeated. About 2,000 (36%) of roughly 5,500 compounds were called active. Another 18% or so got no clear call; they are omitted. Cut-off read from the data, not from the text of the source: active = normalized growth mostly below about 0.91 (no sharp cut-off); inconclusive = no clear call, values can overlap the other calls; inactive = mostly above about 0.92. Some of the results follow.

Test: chemical genetic growth profiling, strain panel (AID 1159580);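 note: tested at 20 µM; growth read once vehicle control cultures reached saturation at 30 °C; 1 = growth at the plate median or of vehicle wells; lower values mean less growth of the strain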
Details: S. cerevisiae deletion strains, growth OD

Measured: normalized growth

CC(C)=CC1C(C(=O)OCc2cccc(Oc3ccccc3)c2)C1(C)C (configuration not stated)
inactive: locus YAL021C, strain ccr4, stronger effect = lower value 1.01 | locus YAL026C, strain drs2, stronger effect = lower value 1.02 | locus YAL030W, strain snc1, stronger effect = lower value 1.01 | locus YBL061C, strain skt5, stronger effect = lower value 1.01 | locus YBR009C, strain hhf1, stronger effect = lower value 1.01 | locus YBR021W, strain FUR4, stronger effect = lower value 0.998 | locus YBR023C, strain chs3, stronger effect = lower value 1.01 | locus YBR171W, strain sec66, stronger effect = lower value 1.02 | locus YBR229C, strain ROT2, stronger effect = lower value 0.947 | locus YBR231C, strain swc5, stronger effect = lower value 0.994 | locus YBR279W, strain paf1, stronger effect = lower value 1 | locus YCL011C, strain gbp2, stronger effect = lower value 1.01 | locus YCL016C, strain dcc1, stronger effect = lower value 1.01 | locus YCL029C, strain bik1, stronger effect = lower value 0.972 | locus YCL069W, strain vba3, stronger effect = lower value 1.01 | locus YCR088W, strain abp1, stronger effect = lower value 1.01 | locus YDL005C, strain med2, stronger effect = lower value 1.01 | locus YDL035C, strain GPR1, stronger effect = lower value 0.965 | locus YDL040C, strain nat1, stronger effect = lower value 1 | locus YDL074C, strain BRE1, stronger effect = lower value 1.01 | locus YDL101C, strain DUN1, stronger effect = lower value 0.997 | locus YDL185W, strain tfp1, stronger effect = lower value 0.968 | locus YDL192W, strain arf1, stronger effect = lower value 0.987 | locus YDR001C, strain nth1, stronger effect = lower value 1.01 | locus YDR069C, strain doa4, stronger effect = lower value 0.99 | locus YDR101C, strain arx1, stronger effect = lower value 0.967 | locus YDR137W, strain rgp1, stronger effect = lower value 0.993 | locus YDR150W, strain NUM1, stronger effect = lower value 0.993 | locus YDR159W, strain sac3, stronger effect = lower value 1.02 | locus YDR162C, strain NBP2, stronger effect = lower value 0.964 | locus YDR195W, strain ref2 0.98 | locus YDR297W, strain sur2, stronger effect = lower value 1 | locus YDR318W, strain mcm21, stronger effect = lower value 0.986 | locus YDR334W, strain swr1, stronger effect = lower value 1.01 | locus YDR335W, strain msn5, stronger effect = lower value 1.02 | locus YDR388W, stronger effect = lower value 0.983 | locus YDR392W, strain spt3, stronger effect = lower value 1.02 | locus YDR502C, strain sam2, stronger effect = lower value 0.992 | locus YEL003W, strain gim4, stronger effect = lower value 1.01 | locus YEL037C, strain rad23, stronger effect = lower value 1.01 | locus YEL061C, strain CIN8 (second series), stronger effect = lower value 1.01 | locus YEL061C, strain CIN8, stronger effect = lower value 0.995 | locus YER015W, strain faa2, stronger effect = lower value 1.01 | locus YER016W, strain bim1, stronger effect = lower value 1.01 | locus YER110C, stronger effect = lower value 0.978 | locus YER111C, strain swi4, stronger effect = lower value 1.01 | locus YER155C, strain BEM2 (second series), stronger effect = lower value 1.02 | locus YER155C, strain BEM2, stronger effect = lower value 0.998 | locus YER167W, strain BCK2, stronger effect = lower value 0.99 | locus YFR010W, strain ubp6, stronger effect = lower value 0.997 | locus YGL078C, strain dbp3, stronger effect = lower value 0.987 | locus YGL086W, strain mad1, stronger effect = lower value 0.996 | locus YGL167C, strain pmr1, stronger effect = lower value 1.02 | locus YGL173C, strain kem1, stronger effect = lower value 1 | locus YGL227W, strain vid30, stronger effect = lower value 1.01 | locus YGL240W, strain doc1, stronger effect = lower value 1.03 | locus YGL248W, strain PDE1, stronger effect = lower value 1.01 | locus YGL253W, strain hxk2, stronger effect = lower value 1.01 | locus YGR078C, strain PAC10, stronger effect = lower value 1.01 | locus YGR135W, strain pre9, stronger effect = lower value 0.982 | locus YGR229C, strain SMI1, stronger effect = lower value 0.99 | locus YGR252W, strain gcn5, stronger effect = lower value 0.991 | locus YHR013C, strain ard1, stronger effect = lower value 1.01 | locus YHR027C, strain rpn1, stronger effect = lower value 1.01 | locus YHR030C, strain SLT2, stronger effect = lower value 0.987 and 0.975 | locus YHR079C, strain IRE1 (second series), stronger effect = lower value 0.99 | locus YHR079C, strain IRE1, stronger effect = lower value 0.979 | locus YHR094C, strain hxt1, stronger effect = lower value 0.988 | locus YHR129C, strain ARP1, stronger effect = lower value 0.991 | locus YHR142W, strain chs7, stronger effect = lower value 1 | locus YHR200W, strain rpn10, stronger effect = lower value 0.976 | locus YIL066C, strain RNR3, stronger effect = lower value 0.96 | locus YIL073C, strain SPO22, stronger effect = lower value 1 | locus YIL125W, strain kgd1, stronger effect = lower value 0.976 | locus YIR030C, strain dcg1, stronger effect = lower value 0.982 | locus YJL092W, strain hpr5, stronger effect = lower value 1.01 | locus YJL095W, strain BCK1 (second series), stronger effect = lower value 1 | locus YJL095W, strain BCK1, stronger effect = lower value 1.06 and 0.979 | locus YJL115W, strain asf1, stronger effect = lower value 1.02 | locus YJL129C, strain trk1, stronger effect = lower value 1.03 | locus YJL134W, strain LCB3, stronger effect = lower value 0.987 | locus YJL154C, strain vps35, stronger effect = lower value 1.01 | locus YJL164C, strain tpk1, stronger effect = lower value 1.01 | locus YJL166W, strain qcr8, stronger effect = lower value 1 | locus YJL168C, strain set2, stronger effect = lower value 0.994 | locus YJL187C, strain SWE1 (second series), stronger effect = lower value 1.04 | locus YJR043C, strain POL32, stronger effect = lower value 0.971 | locus YJR066W, strain TOR1, stronger effect = lower value 0.896 | locus YKL009W, strain mrt4, stronger effect = lower value 0.977 | locus YKL068W, stronger effect = lower value 0.987 | locus YKL085W, strain MDH1 (second series), stronger effect = lower value 1 | locus YKL085W, strain MDH1, stronger effect = lower value 1 | locus YKL160W, strain elf1, stronger effect = lower value 1.02 | locus YKL190W, strain CNB1, stronger effect = lower value 0.997 | locus YKR001C, strain vps1, stronger effect = lower value 0.992 | locus YKR026C, strain gcn3, stronger effect = lower value 1.01 | locus YKR091W, strain srl3, stronger effect = lower value 1.01 | locus YLL001W, strain dnm1, stronger effect = lower value 1.02 | locus YLL026W, stronger effect = lower value 1.01 | locus YLL041C, strain sdh2, stronger effect = lower value 1.02 | locus YLR027C, strain aat2, stronger effect = lower value 1.01 | locus YLR039C, strain RIC1, stronger effect = lower value 0.972 | locus YLR058C, strain SHM2, stronger effect = lower value 0.993 | locus YLR102C, strain apc9, stronger effect = lower value 0.991 | locus YLR113W, strain HOG1, stronger effect = lower value 0.998 | locus YLR221C, strain rsa3, stronger effect = lower value 1.01 | locus YLR258W, strain gsy2, stronger effect = lower value 1.01 | locus YLR262C, strain YPT6 (second series), stronger effect = lower value 1.01 | locus YLR262C, strain YPT6, stronger effect = lower value 0.927 | locus YLR268W, strain sec22, stronger effect = lower value 0.993 | locus YLR320W, strain mms22, stronger effect = lower value 1.01 | locus YLR330W, strain CHS5, stronger effect = lower value 0.984 | locus YLR342W, strain FKS1 (second series), stronger effect = lower value 0.959 | locus YLR342W, strain FKS1, stronger effect = lower value 1.01 | locus YLR357W, strain rsc2, stronger effect = lower value 1.01 | locus YLR370C, strain arc18, stronger effect = lower value 1.03 | locus YLR371W, strain rom2, stronger effect = lower value 0.972 | locus YLR384C, strain iki3, stronger effect = lower value 1.02 | locus YLR418C, strain cdc73, stronger effect = lower value 0.985 | locus YML016C, strain PPZ1, stronger effect = lower value 0.993 | locus YML032C, strain rad52, stronger effect = lower value 0.983 | locus YML120C, strain ndi1, stronger effect = lower value 1.01 | locus YML124C, strain tub3, stronger effect = lower value 0.995 | locus YMR058W, strain fet3, stronger effect = lower value 1.02 | locus YMR078C, strain ctf18, stronger effect = lower value 0.972 | locus YMR125W, strain sto1, stronger effect = lower value 1.02 | locus YMR129W, stronger effect = lower value 1 | locus YMR205C, strain PFK2, stronger effect = lower value 0.993 | locus YMR223W, strain ubp8, stronger effect = lower value 0.983 | locus YMR231W, strain pep5, stronger effect = lower value 1.01 | locus YMR307W, strain GAS1, stronger effect = lower value 1.02 | locus YNL067W, strain RPL9B, stronger effect = lower value 1.04 | locus YNL071W, strain lat1, stronger effect = lower value 1.01 | locus YNL183C, strain NPR1, stronger effect = lower value 0.934 | locus YNL209W, strain ssb2, stronger effect = lower value 0.998 | locus YNL233W, strain BNI4, stronger effect = lower value 1.05 | locus YNL248C, strain rpa49, stronger effect = lower value 0.994 | locus YNL250W, strain rad50, stronger effect = lower value 0.982 | locus YNL271C, strain bni1, stronger effect = lower value 0.971 | locus YNL298W, strain CLA4, stronger effect = lower value 0.986 | locus YNL307C, strain MCK1, stronger effect = lower value 0.983 | locus YNL322C, strain KRE1 (second series), stronger effect = lower value 1.01 | locus YNR049C, strain mso1, stronger effect = lower value 1.01 | locus YNR052C, strain pop2, stronger effect = lower value 0.988 | locus YOL006C, strain TOP1, stronger effect = lower value 1.12 | locus YOL012C, strain htz1 1.31 | locus YOL147C, strain pex11, stronger effect = lower value 0.988 | locus YOR001W, strain rrp6, stronger effect = lower value 0.988 | locus YOR061W, strain CKA2, stronger effect = lower value 0.977 | locus YOR069W, strain VPS5, stronger effect = lower value 0.992 | locus YOR070C, strain gyp1, stronger effect = lower value 1 | locus YOR080W, strain dia2, stronger effect = lower value 1.01 | locus YOR083W, strain WHI5, stronger effect = lower value 1 | locus YOR106W, strain vam3, stronger effect = lower value 0.938 | locus YOR136W, strain idh2, stronger effect = lower value 0.996 | locus YOR144C, strain elg1, stronger effect = lower value 0.971 | locus YOR184W, strain ser1, stronger effect = lower value 0.992 | locus YOR231W, strain MKK1, stronger effect = lower value 0.989 | locus YOR265W, strain rbl2, stronger effect = lower value 0.996 | locus YOR270C, strain vph1, stronger effect = lower value 0.948 | locus YOR290C, strain snf2, stronger effect = lower value 1.02 | locus YOR316C, strain cot1, stronger effect = lower value 0.985 | locus YPL051W, strain arl3, stronger effect = lower value 0.995 | locus YPL078C, strain atp4, stronger effect = lower value 1.02 | locus YPL106C, strain sse1, stronger effect = lower value 1.04 | locus YPL240C, strain hsp82, stronger effect = lower value 1.01 | locus YPL256C, strain CLN2, stronger effect = lower value 0.995 | locus YPR119W, strain clb2, stronger effect = lower value 0.988 | locus YPR141C, strain kar3, stronger effect = lower value 0.982 | locus YPR163C, strain tif3, stronger effect = lower value 0.97 | locus YPR167C, strain met16, stronger effect = lower value 0.983 | strain wtn01, stronger effect = lower value 0.995
